From PubChem BioAssay (NCATS) come the findings set out here.

Molecules are shown by their SMILES. Results filed as inconclusive are left out. Calls of active or inactive are those of the source. Calls follow the shape of the dose curve; as a rule, active = well fitted curve in the direction sought with a large enough effect; inconclusive = small, poorly fitted or top-dose-only effect, or another doubt; inactive = no such curve, though single readings can be large; an effect the other way counts as inactive or inconclusive.
Potency is read from the fitted curve at half-maximal effect.

The nature of the first experiment: qHTS of pediatric cancer cell lines to identify multiple opportunities for drug repurposing: Confirmatory screen for control Hh wild type fibroblast cells (AID 1347121). Also: nearly all actives have a fitted effect of over 70% in size.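 As to activity, negative = cytotoxic: plate controls were DMSO for no effect and bortezomib for full effect.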 Particulars: viability qHTS; series mostly up to 45.9 µM; activity, negative = cytotoxic: at the top concentration. The essentials: (§1)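 Cells (500-1,000/well) rested 5 h, then received compounds for 48 h; metabolically active cells were measured by CellTiter-Glo luminescence. Final concentrations spanned up to 46 µM (MIPE, 11-point) or 0.59 nM-46 µM (NPC, 8-point) in primary screens, 11-point in follow-ups.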
As for `Nc1nc(N)c2nc(-c3ccccc3)c(N)nc2n1`, the “activity, negative = cytotoxic” value was 11.7% (inactive).

As for `C[n+]1cc2c3c(ccc2c2ccc4cc5c(cc4c21)OCO5)OCO3`, the Potency was 4.56 µM (active).

Consider `NCCCNCCSP(=O)(O)O`, for which the activity, negative = cytotoxic was 0.865% [at 9.58 µM] (inactive).

In the case of `CN1C[C@H](C(=O)N[C@]2(C)O[C@@]3(O)[C@@H]4CCCN4C(=O)[C@H](Cc4ccccc4)N3C2=O)C[C@@H]2c3cccc4[nH]cc(c34)C[C@H]21`, the “activity, negative = cytotoxic” value is -1.37% (inactive).

The next experiment is described as follows: qHTS of pediatric cancer cell lines to identify multiple opportunities for drug repurposing: Confirmatory screen for U-2 OS cells (AID 1347122). Also: nearly all actives have a fitted effect of over 65% in size.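 As to activity change, negative = cytotoxicity: plate controls were DMSO for no effect and bortezomib for full effect.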 The following applies: U-2 OS osteosarcoma cell viability; series mostly up to 45.9 µM; activity change, negative = cytotoxicity: at the top concentration. The essentials: as §1
A general note: qHTS replaces the single test concentration by a dilution series.
Consider `C[n+]1cc2c3c(ccc2c2ccc4cc5c(cc4c21)OCO5)OCO3`, for which the Potency was 1.44 µM (active).

On to `CN/C(=C\[N+](=O)[O-])NCCSCc1ccc(CN(C)C)o1`, for which the “activity change, negative = cytotoxicity” value is 15.8% (inactive).

`CN1C[C@H](C(=O)N[C@]2(C)O[C@@]3(O)[C@@H]4CCCN4C(=O)[C@H](Cc4ccccc4)N3C2=O)C[C@@H]2c3cccc4[nH]cc(c34)C[C@H]21`: the compound was classed as inactive.

The next experiment in a line: qHTS of pediatric cancer cell lines to identify multiple opportunities for drug repurposing: Confirmatory screen for Rh41 cells (AID 1347123).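 Also: 48 h compound exposure; nearly all actives have a fitted effect of over 60% in size.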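 As to activity change, negative = cytotoxic: plate controls were DMSO for no effect and bortezomib for full effect.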 The following applies: Rh41 rhabdomyosarcoma cells, viability/cytotoxicity qHTS; series mostly up to 45.9 µM; activity change, negative = cytotoxic: at the top concentration. In a few lines:
as §1
As for `Nc1nc(N)c2nc(-c3ccccc3)c(N)nc2n1`, the “activity change, negative = cytotoxic” value was -26.5% (inactive).

As for `C[C@]12CC[C@@H]3c4ccc(O)cc4C[C@@H](CCCCCCCCCS(=O)CCCC(F)(F)C(F)(F)F)[C@H]3[C@@H]1CC[C@@H]2O` (some centres not stated), the Potency was 8.27 µM (active).

Regarding `C[n+]1cc2c3c(ccc2c2ccc4cc5c(cc4c21)OCO5)OCO3`, the Potency was 2.29 µM (active).

Consider `CN/C(=C\[N+](=O)[O-])NCCSCc1ccc(CN(C)C)o1`, for which the “activity change, negative = cytotoxic” value was 17.1% (inactive).

As for `CN1C[C@H](C(=O)N[C@]2(C)O[C@@]3(O)[C@@H]4CCCN4C(=O)[C@H](Cc4ccccc4)N3C2=O)C[C@@H]2c3cccc4[nH]cc(c34)C[C@H]21`, the Potency was 3.29 µM (active).

Another experiment can be described thus: qHTS of pediatric cancer cell lines to identify multiple opportunities for drug repurposing: Confirmatory screen for RD cells (AID 1347124).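 Also: cells exposed to compound for 48 h before viability readout; nearly all actives have a fitted effect of over 65% in size.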 As to activity change, negative = cytotoxic: % is scaled to controls: 0 for no effect and ±100 for the full control effect. The following applies: RD rhabdomyosarcoma cell viability; series mostly up to 45.9 µM; activity change, negative = cytotoxic: at the top concentration. The essentials: as §1
For the compound `Nc1nc(N)c2nc(-c3ccccc3)c(N)nc2n1`, the “activity change, negative = cytotoxic” value is -10.4% (inactive).

For `C[C@]12CC[C@@H]3c4ccc(O)cc4C[C@@H](CCCCCCCCCS(=O)CCCC(F)(F)C(F)(F)F)[C@H]3[C@@H]1CC[C@@H]2O` (some centres not stated), the “activity change, negative = cytotoxic” value is 10.4% (inactive).

In the case of `C[n+]1cc2c3c(ccc2c2ccc4cc5c(cc4c21)OCO5)OCO3`, the Potency is 1.82 µM (active).

On to `C[C@]12C=CC(=O)C=C1CC[C@H]1[C@@H]3C[C@@H](O)[C@](O)(C(=O)CO)[C@@]3(C)C[C@H](O)[C@@]12F`, for which the Potency is 7.37 µM (active).

For the compound `CN1C[C@H](C(=O)N[C@]2(C)O[C@@]3(O)[C@@H]4CCCN4C(=O)[C@H](Cc4ccccc4)N3C2=O)C[C@@H]2c3cccc4[nH]cc(c34)C[C@H]21`, the “activity change, negative = cytotoxic” value was 4.28% (inactive).
